Results: PubChem BioAssay AID1578 (Sanford-Burnham Center for Chemical Genomics, 2009)
Screen size: about 290,000 compounds; about 3,000 (1%) were called active. Cut-off read from the data, not from the text of the source: active = inhibition mostly above about 36% (no sharp cut-off); inactive = mostly below about 34%. Only a selection was taken, and actives are over-represented in it overall.

Assay: NOD1 signaling inhibitors, primary screen, cell-based, luminescence, uHTS (AID 1578);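 note: HEK-293T reporter cells stimulated with the NOD1 agonist gamma-tri-DAP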
Settings: NOD1-driven NF-kB luciferase reporter cells, at 4 µM, stronger effect = higher value

inhibition, inactive:
Cc1ccc2ncnc(Nc3cccc([N+](=O)[O-])c3)c2c1 13.8%
CCCCn1c(Oc2ccc(C(=O)OC)cc2)nc2c1c(=O)n(C)c(=O)n2C 9.2%
CC1=NNC(=O)/C1=C\c1cn(-c2ccccc2)nc1-c1ccc(F)cc1 -39.1%
CC(=O)c1ccc(NC(=O)c2cnsn2)cc1 44.1%
CCc1ccc(N(CC(=O)NC2CCCCC2)S(=O)(=O)c2c(C)noc2C)cc1 -14.8%
CCOC(=O)N1CCN(S(=O)(=O)/C=C/c2ccccc2)CC1 9.2%
COCCN=c1scc(-c2ccc3c(c2)NC(=O)CO3)n1/N=C(\C)c1ccc(O)cc1 -6.7%
O=[N+]([O-])c1cc(/C=N/O)ccc1Sc1ccccc1 8.1%
CN(Cc1nc2ccccc2[nH]1)Cc1nc(CC2CC2)no1 -48.9%
CCN1/C(=C2\SC(=S)N(Cc3ccccc3)C2=O)Sc2ccccc21 4.6%
COc1ccc(CCNC(=O)CN(c2ccc(OC)c(OC)c2)S(=O)(=O)c2ccc(C)cc2)cc1 32.6%
Cc1c(C(c2cccc(Br)c2)c2c(C)n(C)n(-c3ccccc3)c2=O)c(=O)n(-c2ccccc2)n1C -14%
Cc1cccc(C)c1NC(=O)C(C)N1CCCC1 (stereo not drawn) 5.2%
O=[N+]([O-])c1ccc(N2CCN(Cc3cccc([N+](=O)[O-])c3)CC2)cc1 11.9%
CCc1ccc(NC(=O)c2cc(CC(C)C)on2)cc1 -39.3%
COc1ccc(/C=N/Nc2ccc(C(=O)O)cc2)cc1OC -8.6%
O=C(NNS(=O)(=O)c1ccc([N+](=O)[O-])cc1)C(=O)Nc1cccc(C(=O)O)c1 -14.5%
Cc1nc2ccccc2c(=O)n1N -11.6%
Brc1ccc2[nH]c3c(N4CCc5ccccc5C4)ncnc3c2c1 -5.4%
Cc1ccc2c3c(cccc13)-c1ccccc1C2=O -32.2%
O=[N+]([O-])C(=c1ccc2c(c1)N1C3=C(CCCC3)CC3CCCCC31N=2)[N+](=O)[O-] (stereo not drawn) 0.7%
Cc1ccc2c(Cl)cc(Cl)c(OCC(=O)NC(=O)NCc3ccco3)c2n1 -16.8%
Cc1ccc(N2C(=O)C3C(c4ccccc4)N4CCCN4C3(C)C2=O)cc1 (stereo not drawn) -27.5%
O=C(N/N=C/c1ccc(-c2cccc(C(F)(F)F)c2)o1)c1ccccc1Br 13.2%
O=C(CSc1nnc(Cn2nnc3ccccc32)o1)N(Cc1ccc(F)cc1)c1ccccc1 37.1%
CC(=O)c1ccc(-n2cc(-c3ccc(C(C)(C)C)cc3)[n+]3c2SCCC3)cc1 5.2%
COc1ccc(CNc2nc(Cl)c(C#N)s2)cc1 3.8%
Cc1cc(C)nc(NC(=O)c2ccc(C)o2)n1 -48.4%
COc1cccc(CN(C)C(=O)CNC(=O)c2ccc3c(c2)OCO3)c1OC -8.5%
O=C(CNc1ccccc1)N/N=C/c1ccc([N+](=O)[O-])o1 35%
CC(C)C(=O)Nc1ccc(Cl)cc1-c1nc2ccccc2[nH]c1=O 34.6%
CCOC(=O)Cc1nn(C(C)C)c(=O)c2ccccc12 -21.4%
Cc1c(Cl)c([N+](=O)[O-])nn1CCCC(=O)Nc1cccc(O)c1 -0.3%
Cc1c(C(=O)N2CCCCC2)nn(-c2ccc(Cl)cc2)c(=O)c1C#N -10.3%
COc1ccc(CCNC(=O)C2CCN(S(=O)(=O)c3ccc4c(c3)oc(=O)n4C)CC2)cc1OC -10.7%
CC(=O)C1=C(O)C(=O)N(Cc2ccco2)C1c1cccc(F)c1 (stereo not drawn) -28%
COc1cc(OC)c(OC)cc1/C=C/c1cc(C(F)(F)F)[nH]c(=O)n1 -1%
CCN=C1NN=C(c2cc(C)n(CCc3ccccc3)c2C)CS1 -15%
O=[N+]([O-])c1ccc(Sc2nnnn2-c2ccccc2)c(Cl)c1 -1%
O=C1C2C3C=CC(C3)C2C(=O)N1c1ccncc1 (stereo not drawn) 29.4%
O=C(NCc1cccnc1)c1ccc(-c2cc(Cl)ccc2Cl)o1 42.3%
c1ccc(C(c2nnnn2C2CCCC2)N2CCN(c3nc4ccccc4s3)CC2)cc1 (stereo not drawn) 8.2%
O=C(Cn1c(=O)c2cccn2c2ccccc21)Nc1ccc(F)cc1F -12.1%
Oc1csc(Cc2nc(-c3ccc4ccccc4c3)cs2)n1 4.6%
Oc1[nH]c(=S)sc1C=C1N=c2ccccc2=N1 -5.9%
CCC(=O)c1c(OCc2ccccc2)ccc2c(C)cc(=O)oc12 3.9%
CC(C)NC(=O)c1ccc2c(c1)N(CC(=O)N1CCCCC1)C(=O)C(C)(C)O2 1.4%
O=C1CCC(C(=O)Nc2cccc3ccccc23)N1 (stereo not drawn) 8.1%
O=C(Cc1ccccc1)Nc1cc2c(cc1Cl)OCCCO2 -59.9%
COc1ccc2c(c1)C(C)=CC(C)(C)N2S(=O)(=O)c1ccc(NC(C)=O)cc1 31.4%
C/C(=N/Nc1ncc(C(F)(F)F)cc1Cl)c1ccncc1 -9%
COc1ccc(NC(=O)Nc2c(C)noc2-c2ccccc2)cc1 -7.5%
S=c1nc(NCCc2ccccc2Cl)c2ccccc2[nH]1 -4%
CCCCCCc1cc2cc(C(N)=O)c(=N)oc2cc1O 12.9%
CN(C)C(CNc1ncccn1)c1ccccc1 (stereo not drawn) -14.6%
CCN1CCN(C(c2cccs2)C(C)NC(=O)c2ccco2)CC1 (stereo not drawn) 5.5%
COc1ccc(-c2nsc3c(N4CCCC4)ncnc23)cc1 37.5%
O=C(Nc1ccc2oc(-c3cccnc3)nc2c1)c1ccc(Br)o1 -16.5%
c1ccc(-c2nnnc3ccccc23)cc1 -26.7%
C=CCOc1c(CNC2CCCC2)cc(Cl)cc1OC -19.3%
CCOc1ccc(NC(=O)CSc2nnc(N)s2)c([N+](=O)[O-])c1 -24.6%
C(=C1/CCCC2=C1Nc1ncnn1C2c1ccccc1)/c1ccccc1 (stereo not drawn) 3.1%
COCCNC(=S)N/N=C/c1ccccc1C(=O)O -17.1%
COc1cccc(/C=C(/C#N)c2ccc(Cl)cc2)c1OCc1cccc(C(=O)O)c1 14.4%
O=C(CCc1ccccc1)c1ccc2c(c1)OCCCO2 -67.4%
COCCNC(=S)N1CCOCC1 -13.4%
CC(C)CC(=O)N/N=C/c1c(N)n(C)c(=O)n(C)c1=O -7.7%
CCCCNc1c([N+](=O)[O-])c(=O)n(C)c2ccccc12 -21.6%
Oc1ccc(C[C@@H]2CNC(=S)N2CCCCC2CCCCC2)cc1 -30.3%
COC(=O)c1ccccc1NC(=O)CSc1n[nH]c(-c2ccco2)n1 -8.4%
O=C(O)c1ccc(S(=O)(=O)N2CCC(Cc3ccccc3)CC2)cc1 2.5%
Cc1ccc(S(=O)(=O)NNC(=O)c2ccc(O)cc2)cc1 -14.1%
CC(=O)c1ccc(NC(=O)Nc2ccc3c(c2)nc(C)n3C)cc1 -18.8%
c1ccc(-c2noc(-c3ccc4ccccc4c3)n2)nc1 77.3%
Cc1cc(Cl)ccc1C(=O)C1CCCN(C(=O)c2cnn(C(C)C)c2)C1 (stereo not drawn) -17.9%
CC(=O)Nc1ccccc1C(F)(F)F 5.2%
CC(C)N(C(=O)COC(=O)c1ccc(Cl)nc1)C(C)C -35.6%
Fc1ccccc1C1c2[nH]c3ccccc3c2CCN1CCCn1cccn1 (stereo not drawn) 43.5%

inhibition, active:
O=C(N/N=C/c1ccccn1)c1ccc([N+](=O)[O-])cc1 67.9%
Nc1c(Cl)ncnc1N/N=C/c1ccc2ccccc2n1 109%
O=C(NCc1ccccc1)C(=O)Nc1nc(C23CC4CC(CC(C4)C2)C3)cs1 89.4%
COc1cccc(/C=N/Nc2ccc(C(=O)O)cc2)c1O 104%
O=c1oc2ccccc2c(O)c1Cc1cc(Cl)c2cccnc2c1O 62.6%
COC(=O)NC(=C(Cl)Cl)S(=O)(=O)c1ccccc1 74.9%
CN=c1scc(-c2ccccc2F)n1/N=C/c1ccc[nH]1 101%
Cc1ccc2nc(-c3ccc(NC(=O)c4cccnc4)cc3)oc2c1 58.7%
COc1ccc(/C=N/Nc2ccc(C(=O)O)cc2)cc1Br 50.9%
C/C(=N\Nc1ncc(Cl)cc1Cl)c1ccccn1 103%
Cc1cc(=O)[nH]c(N=N/C(=N/Nc2ccc(O)cc2)c2ccccc2)n1 105%
O=C(CCl)Nc1cccc(Oc2ccccc2)c1 75.3%
CC(CN1CCOCC1)OC(=O)c1ccc(C(C)(C)C)cc1 (stereo not drawn) 68.1%
Nc1c(CO)nnn1-c1ccccc1 68.7%
O=C(/C=C\Nc1ccc2c(c1)OCO2)c1ccccn1 70.6%
CCOC(=O)C1CCN(S(=O)(=O)c2c(Cl)ccc3nonc23)CC1 102%
O=C(N/N=C/c1ccc(-c2cccc(C(F)(F)F)c2)o1)c1ccccc1O 86.8%
c1ccc(Cc2nnc3sc(C4COc5ccccc5O4)nn23)cc1 (stereo not drawn) 107%
COc1ccccc1/C=C/C(=O)/C=C/c1ccccc1O 94.3%
CNc1ccccc1C(=O)OC(C)C(=O)Nc1ccc(Cl)cn1 (stereo not drawn) 54.3%
